According to PubChem BioAssay (NCATS):
Where “and” joins values, the source holds several entries; their conditions need not be identical. Equal entries are not always repeated. Unmarked numbers belong to inactive results. Results filed as inconclusive are left out. Calls of active or inactive are those of the source. Unless noted, calls follow the shape of the dose curve; as a rule, active = well fitted curve in either direction with a large enough effect (not every such curve was filed as active); inconclusive = small, poorly fitted or top-dose-only effect, or another doubt; inactive = flat fitted curve, though single readings scatter.

Legend:
[1] = AP1 Signaling Pathway (AID 357); settings: ME-180 AP-1-bla reporter, EGF-induced, beta-lactamase ratio, 5 h; also: % is scaled to controls: 0 for no effect and ±100 for the full control effect
Procedure, shortened: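 ME-180 cells with beta-lactamase reporter under AP-1 response element, stimulated with EC50 EGF; compounds tested in titration series, 5 h at 37 °C. CCF4 substrate added 2.5 h at room temperature; 460/530 nm emission ratio gave %activity and AC50.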

[2] = target: Cytochrome P450 1A2 (Homo sapiens) (UniProt P05177); assay: p450-cyp1a2 (AID 410; calls by dose curve; also: potency is read from the fitted curve at half-maximal effect;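 as to activity change, negative = inhibition: -100% = full effect of reference inhibitor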); settings: recombinant CYP1A2, luciferin-ME demethylation, luminescence; series mostly up to 25.6 µM
Cytochrome P450 1A2 (Homo sapiens), sequence (P05177 whole entry, looked up): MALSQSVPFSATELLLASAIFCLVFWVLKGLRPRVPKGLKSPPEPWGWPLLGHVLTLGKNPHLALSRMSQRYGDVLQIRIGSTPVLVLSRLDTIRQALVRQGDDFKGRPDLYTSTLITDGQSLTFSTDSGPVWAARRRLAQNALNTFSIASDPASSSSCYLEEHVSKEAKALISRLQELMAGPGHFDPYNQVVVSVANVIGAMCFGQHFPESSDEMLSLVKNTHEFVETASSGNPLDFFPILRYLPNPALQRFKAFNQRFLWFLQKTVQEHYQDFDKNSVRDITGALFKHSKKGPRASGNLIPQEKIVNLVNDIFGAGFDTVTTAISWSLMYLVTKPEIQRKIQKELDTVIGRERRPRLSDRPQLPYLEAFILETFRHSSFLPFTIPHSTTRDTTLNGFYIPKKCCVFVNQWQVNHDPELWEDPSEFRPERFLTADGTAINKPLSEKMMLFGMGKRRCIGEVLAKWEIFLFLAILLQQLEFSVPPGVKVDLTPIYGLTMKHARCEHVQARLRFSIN
Procedure, shortened: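 Inhibition was calculated relative to 57 uM furafylline (full inhibition). The reaction used human CYP1A2 at 20nM with Luciferin-ME at its Km, 100uM, driven by an NADPH-regenerating system for 60 min at room temperature.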

[3] = NFAT Signaling Pathway (AID 444); settings: Jurkat NFAT-bla M1, carbachol, beta-lactamase ratio, 5 h;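 also: carbachol stimulus at about its EC50 of 1 µM final; % is scaled to controls: 0 for no effect and ±100 for the full control effect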
Procedure, shortened: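 Jurkat cells with NFAT-driven β-lactamase reporter and co-expressed M1 receptor, stimulated with carbachol (final 1 uM, ~EC50), compound titration, 5 h at 37 °C. CCF4 loaded 1 h at RT; 460/530 nm ratio gave %activity and AC50.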

[4] = Stat Signaling Pathway (AID 446); settings: ME-180 SIE beta-lactamase reporter, IL-6 stimulated, 5 h;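 also: ME-180 cervical cancer cells given 40 pM IL-6 alongside compound; SIE-controlled beta-lactamase reporter measured as 460/530 nm FRET emission ratio; % is scaled to controls: 0 for no effect and ±100 for the full control effect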
Procedure, shortened: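 ME-180 SIE-bla cells; overnight plating; cpd + IL-6 40 pM, 5 h, 37 C; LiveBLAzer 2.5 h RT; 460/530 nm emission ratio. Normalized to 300 pM IL-6 and 125 nM JAK inhibitor controls.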

[5] = target: Glucocorticoid receptor (Homo sapiens) (UniProt P04150); assay: GR-GFP Redistribution (AID 450;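 active = compounds whose dose series gives a full or clear partial fitted curve of increased nuclear translocation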; also: potency is read from the fitted curve at half-maximal effect); settings: U2OS GR-GFP nuclear translocation, laser cytometry, 2 h
Glucocorticoid receptor (Homo sapiens), sequence (P04150 whole entry, looked up, the tested form may be a part): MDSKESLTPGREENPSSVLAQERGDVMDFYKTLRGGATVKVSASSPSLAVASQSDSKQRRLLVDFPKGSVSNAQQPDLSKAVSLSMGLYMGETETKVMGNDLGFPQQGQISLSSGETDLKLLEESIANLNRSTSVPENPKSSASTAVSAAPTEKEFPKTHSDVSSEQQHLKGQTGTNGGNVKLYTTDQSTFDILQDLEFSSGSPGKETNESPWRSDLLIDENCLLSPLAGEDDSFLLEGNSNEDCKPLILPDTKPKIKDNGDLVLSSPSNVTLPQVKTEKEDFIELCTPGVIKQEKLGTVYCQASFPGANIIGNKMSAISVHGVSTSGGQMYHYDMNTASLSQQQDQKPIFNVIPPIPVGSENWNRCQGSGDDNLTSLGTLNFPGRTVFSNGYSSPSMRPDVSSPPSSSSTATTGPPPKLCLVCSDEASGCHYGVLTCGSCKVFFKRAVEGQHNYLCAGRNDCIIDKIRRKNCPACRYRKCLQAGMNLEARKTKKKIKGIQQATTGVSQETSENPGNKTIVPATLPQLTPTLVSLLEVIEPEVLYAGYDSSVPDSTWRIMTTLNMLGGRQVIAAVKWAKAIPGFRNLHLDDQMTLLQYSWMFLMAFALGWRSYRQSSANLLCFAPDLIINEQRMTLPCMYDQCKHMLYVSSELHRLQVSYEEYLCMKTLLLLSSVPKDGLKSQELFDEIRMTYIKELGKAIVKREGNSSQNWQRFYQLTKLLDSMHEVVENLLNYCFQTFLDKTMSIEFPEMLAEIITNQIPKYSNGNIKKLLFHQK

[6] = target: Glucocorticoid receptor (Homo sapiens) (UniProt P04150); assay: GR-EFC Redistribution (AID 451; calls by dose curve; also: potency is read from the fitted curve at half-maximal effect); settings: CHO-K1 GR-EFC translocation, beta-gal luminescence, 2 h
Procedure, shortened: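 CHO-K1 cells expressing nuclear EA and GR-ED fragments of b-gal; compounds titrated up to 46 uM final, 2 h at 37 C. GR nuclear translocation read as complemented b-gal luminescence after 1 h RT detection.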

[7] = target: Mitogen-activated protein kinase 10 (Mus musculus) (UniProt Q61831); assay: JNK3 AlphaScreen Assay (AID 530); settings: JNK3 lysate, c-Jun phosphorylation; series mostly up to 57.1 µM;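 also: kinase came from lysate of stimulated human HepG2 cells; signal reports phosphorylation of biotinylated GST-cJun 1-79 at Ser73 with 10 µM ATP; % is scaled to controls: 0 for no effect and ±100 for the full control effect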
Procedure, shortened: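 qHTS format: compounds tested as titrations against IL-1beta/TNF-alpha-activated HepG2 lysate JNK3 with biotin-GST-cJun substrate and 10 uM ATP at room temperature. Loss of anti-phospho-cJun AlphaScreen signal indicates inhibition.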

[8] = Cell Viability - BJ (AID 421; calls by dose curve;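 also: potency is read from the fitted curve at half-maximal effect; cells exposed to compound for 40 hours at 37 °C before readout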); settings: BJ fibroblast viability, qHTS
Procedure, shortened: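 Luminescent ATP signal (CellTiter-Glo, 20 min at room temperature) served as the read-out of viable BJ cells after 40 hours of compound treatment. Responses were scaled between DMSO and 100 uM tamoxifen, and AC50 values were obtained by Hill modeling.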

[9] = Cell Viability - Jurkat (AID 426;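 active = dose-dependent loss of cell ATP signal giving a full or clear fitted curve, ranked by lower potency value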; also: potency is read from the fitted curve at half-maximal effect); settings: qHTS
Procedure, shortened: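 Seed 5000 Jurkat E6-1 cells/well; add compound; incubate 40 hr at 37 °C; add CellTiter-Glo; wait 20 min at room temperature; read luminescence. Fit concentration-response with Hill equation for AC50.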

[10] = Cell Viability - Hek293 (AID 427;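 active = compounds whose dose-response curve shows a full or clear partial loss of cell viability, called from curve shape rather than a numeric limit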;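 also: potency is read from the fitted curve at half-maximal effect; cells exposed to compound for 40 hours at 37 °C before reading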); settings: qHTS
Procedure, shortened: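 Luminescent ATP read-out (CellTiter-Glo, 20 min RT) after 40 hr compound exposure at 37 °C in complete medium. Signal normalized to DMSO (basal) and 100 uM tamoxifen (100% inhibition); concentration-response fitted with the standard Hill equation to give AC50.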

[11] = Cell Viability - HepG2 (AID 433; calls by dose curve;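 also: potency is read from the fitted curve at half-maximal effect; potency for ATP loss meaning cytotoxicity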); settings: qHTS
Procedure, shortened: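 In this qHTS format, a 40 h, 37 °C compound incubation of HepG2 cells in complete medium precedes a 20 min CellTiter-Glo step at room temperature. Tamoxifen and doxorubicin serve as positive controls; Hill-equation fits yield AC50.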

[12] = Cell Viability - MRC5 (AID 434; calls by dose curve;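 also: potency is read from the fitted curve at half-maximal effect; potency reflects cytotoxicity seen as loss of intracellular ATP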); settings: MRC5 lung fibroblast viability, qHTS
Procedure, shortened: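 MRC5 normal human lung fibroblasts, 1500 cells/well, exposed to compound for 40 hr at 37 C. Cellular ATP was read by CellTiter-Glo luminescence; data normalized to DMSO and 100 uM tamoxifen, with AC50 from Hill fits.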

[13] = Cell Viability - SK-N-SH (AID 435; calls by dose curve;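 also: potency is read from the fitted curve at half-maximal effect; compound exposure lasted 40 h at 37 °C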); settings: SK-N-SH neuroblastoma cell viability qHTS
Procedure, shortened: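 Human neuroblastoma line, 40 h exposure at 37 °C, ATP quantified via luciferase luminescence; DMSO and 100 uM tamoxifen define 0 and 100% inhibition for AC50 fitting.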

[14] = Cell Viability - HUV-EC-C (AID 542; active = well fitted curve in the direction sought with a large enough effect; an effect the other way counts as inactive or inconclusive; also: % is scaled to controls: 0 for no effect and ±100 for the full control effect; nearly all actives have a fitted effect of over 35% in size); settings: HUV-EC-C endothelial cell viability, qHTS; series mostly up to 92.2 µM
Procedure, shortened: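 Decrease in cellular ATP, quantified by luciferase luminescence, reflects toxicity in normal human vascular endothelial HUV-EC-C cells given compound for 40 hr in complete culture medium. Values are AC50s from concentration-response curves.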

[15] = Cell Viability - SH-SY5Y (AID 544; active = well fitted curve in the direction sought with a large enough effect; an effect the other way counts as inactive or inconclusive;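 also: 0% = DMSO alone and -100% = 100 µM tamoxifen; nearly all actives have a fitted effect of over 55% in size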); settings: SH-SY5Y neuroblastoma cell viability; series mostly up to 92.2 µM
Procedure, shortened: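 Cytotoxicity is scored as a concentration-dependent fall in intracellular ATP in human SH-SY5Y cells treated 40 hr in complete culture medium. Potency is expressed as AC50 from a Hill equation fit.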

[16] = Cell Viability - N2a (AID 540; active = well fitted curve in the direction sought with a large enough effect; an effect the other way counts as inactive or inconclusive;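 also: plate controls were DMSO alone for no effect and tamoxifen control for full effect; nearly all actives have a fitted effect of over 45% in size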); settings: N2a mouse neuroblastoma cell viability; activity change, negative = cytotoxicity: at 92.2 µM (top of the series)
Procedure, shortened: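 First, 1500 N2a cells per well incubate 5 hr at 37 °C; next, compounds are added and incubated 40 hr at 37 °C; finally CellTiter-Glo is added and luminescence read after 20 min, with AC50 derived by Hill modeling.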

[17] = Cell Viability - H-4-II-E (AID 543; active = well fitted curve in the direction sought with a large enough effect; an effect the other way counts as inactive or inconclusive; also: % is scaled to controls: 0 for no effect and ±100 for the full control effect; nearly all actives have a fitted effect of over 35% in size); settings: H-4-II-E rat hepatoma viability; series mostly up to 92.2 µM
Procedure, shortened: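 Here, cytotoxicity is measured in the rat hepatoma line H-4-II-E as loss of intracellular ATP after 40 hr compound treatment, detected by luciferase luminescence.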

[18] = Cell Viability - Renal Proximal Tubule (AID 545; active = well fitted curve in the direction sought with a large enough effect; an effect the other way counts as inactive or inconclusive;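 also: 0% = DMSO only and -100% = 100 µM tamoxifen; nearly all actives have a fitted effect of over 40% in size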); settings: renal proximal tubule cells viability, primary cells of rat origin; series mostly up to 91.7 µM
Procedure, shortened: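 In this qHTS format, normal rat kidney-derived proximal tubule cells in complete culture medium receive compound titrations, then sit 40 hours at 37 °C before luciferase-based ATP quantitation; potency is reported as AC50 from concentration-response curves.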

Compound: Nc1ccc(S(=O)(=O)Nc2ccc(Cl)nn2)cc1
- activity change, negative = inhibition ([1]; at 17.2 µM (top of the series)): 7.06%
- Potency [2]: inactive
- activity change, negative = inhibition ([3]; at 17.2 µM (top of the series)): 9.43%
- activity, negative = inhibition ([4]; at 17.2 µM (top of the series)): -3.21%

Compound: CC1(C)OC(=O)NC1=O
- activity change, negative = inhibition ([1]; at 17.2 µM (top of the series)): 5.67%
- Potency [2]: inactive
- activity change, negative = inhibition ([3]; at 17.2 µM (top of the series)): -1.86%
- activity, negative = inhibition ([4]; at 17.2 µM (top of the series)): 1.25%
- Potency [5]: > 20.6 µM
- Potency [6]: > 20.6 µM
- Potency [7]: inactive

Compound: CCCn1cnc2c1c(=O)n(CCCCC(C)=O)c(=O)n2C
- activity change, negative = inhibition ([1]; at 38 µM (top of the series)): -2.42%
- Potency [2]: 12.6 µM (active)
- activity change, negative = inhibition ([3]; at 38 µM (top of the series)): 9.62%
- activity, negative = inhibition ([4]; at 38 µM (top of the series)): 10.7%
- Potency [5]: > 46 µM
- Potency [6]: > 46 µM

Compound: CC(C)NC[C@H](O)c1ccc(O)c(O)c1
- activity change, negative = inhibition ([1]; at 17.2 µM (top of the series)): 3.55% and -12.3%
- activity change, negative = inhibition ([1]; at 38 µM (top of the series)): -3.34% [middle of 4 runs]
- activity change, negative = inhibition ([3]; at 17.2 µM (top of the series)): -6.44% and -3.44%
- activity, negative = inhibition ([4]; at 17.2 µM (top of the series)): -5.65% and -7.18%
- activity, negative = inhibition ([4]; at 38 µM (top of the series)): -27.8% and -1.34% and -7.26%
- Potency [5]: > 46 µM and > 20.6 µM
- Potency [6]: > 46 µM and > 20.6 µM
- Potency [7]: inactive

Compound: OCCN1CCN(CCCN2c3ccccc3Sc3ccc(Cl)cc32)CC1
- activity change, negative = inhibition ([1]; at 17.2 µM (top of the series)): 25.4% and 10.4%
- activity change, negative = inhibition ([1]; at 38 µM (top of the series)): 7.4%
- activity, negative = inhibition ([4]; at 17.2 µM (top of the series)): -2.44% and -12%
- activity, negative = inhibition ([4]; at 38 µM (top of the series)): -28.9%
- Potency [5]: > 20.6 µM
- Potency [6]: > 46 µM and > 20.6 µM

Compound: C[C@]12C[C@H](O)[C@H]3[C@@H](CCC4=CC(=O)CC[C@@]43C)[C@@H]1CC[C@@H]2C(=O)CO
- activity change, negative = inhibition ([1]; at 17.2 µM (top of the series)): 0.397%
- Potency [8]: > 92 µM
- Potency [9]: > 92 µM
- Potency [10]: > 92 µM
- Potency [11]: > 92 µM
- Potency [12]: > 92 µM
- Potency [13]: > 92 µM
- activity change, negative = inhibition ([3]; at 17.2 µM (top of the series)): 2.08%
- activity, negative = inhibition ([4]; at 17.2 µM (top of the series)): 3.29%
- Potency [5]: 0.00593 µM (active)
- Potency [14]: inactive
- Potency [15]: inactive

Compound: Nc1ccc(S(=O)(=O)Nc2nccs2)cc1
- activity change, negative = inhibition ([1]; at 17.2 µM (top of the series)): -3.49%
- Potency [2]: inactive
- Potency [8]: > 92 µM
- Potency [9]: > 92 µM
- Potency [10]: > 92 µM
- Potency [11]: > 92 µM
- Potency [12]: > 92 µM
- Potency [13]: > 92 µM
- activity change, negative = inhibition ([3]; at 17.2 µM (top of the series)): 2.2%
- activity, negative = inhibition ([4]; at 17.2 µM (top of the series)): -1.46%
- Potency [5]: > 20.6 µM
- Potency [6]: > 20.6 µM
- activity change, negative = cytotoxicity [16]: -2.29%
- Potency [14]: inactive
- Potency [17]: inactive
- Potency [18]: inactive
